Screens (PubChem BioAssay)
In the library only some 11% were active in any assay of this set; here they are far more common.
MCF10A rereplic = A quantitative high throughput screen for small molecules that induce DNA re-replication in MCF 10a normal breast cells; AID 624296, 2012; MCF 10A DNA re-replication, Hoechst nuclear intensity, 48 h; hit rate 2.9% among 350,000; Potency, µM (highest dose often 46.1 µM), inactives show at the top dose activity, positive = re-replication, most hits filed as activators; note: potency is the fitted concentration of half-maximal effect; % of control where 0% means no effect; nearly all actives have a fitted effect of over 50% in size
SW480 rereplic = A quantitative high throughput screen for small molecules that induce DNA re-replication in SW480 colon adenocarcinoma cells. SW480 DNA re-replication, Hoechst DNA content imaging, 48 h. Potency, µM (doses to about 46.1 µM), for inactives: at the highest dose re-replication activation, most hits filed as activators. hit rate 1.8% among 340,000; note: potency is the fitted concentration of half-maximal effect; % of control where 0% means no effect; nearly all actives have a fitted effect of over 55% in size
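Image-based DNA-content assay: after two days of treatment, nuclei were labelled with the DNA dye Hoechst and imaged, and hits were compounds raising the count of nuclei showing high fluorescence intensity.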
IL-1B inflam inh = qHTS for Inhibitors of Inflammasome Signaling: IL-1-beta AlphaLISA Primary Screen. THP-1 LPS/ATP IL-1B secretion, AlphaLISA, 16 h; hits give low values. activity change, % at 57.5 µM. hit rate 4.7% among 360,000; in the data active = activity change below about -50%; inconclusive = mostly about -30% to -49%; note: % is set by controls: 0 for no effect and ±100 for the full control effect
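THP-1 cells pretreated 1 hr with compounds (up to 57.5 uM final), then stimulated with LPS (250 ng/mL final) plus ATP (1.25 mM final); secreted IL-1B measured by AlphaLISA after 16 hr, decreased signal indicating inhibition.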
RORg inh = qHTS for inhibitors of ROR gamma transcriptional activity; hit rate 5.4% among 310,000; Potency, µM (top dose mostly 53.6 µM), for the others: at the highest dose activity change, negative = inhibition, actives largely listed as inhibitors; Drosophila S2 Gal4-RORgamma UAS-luciferase reporter, 20 h; note: potency is the fitted concentration of half-maximal effect; % is set by controls: 0 for no effect and ±100 for the full control effect; nearly all actives have a fitted effect of over 60% in size
Target sequence (P51450 whole entry, looked up, the tested form may be a part): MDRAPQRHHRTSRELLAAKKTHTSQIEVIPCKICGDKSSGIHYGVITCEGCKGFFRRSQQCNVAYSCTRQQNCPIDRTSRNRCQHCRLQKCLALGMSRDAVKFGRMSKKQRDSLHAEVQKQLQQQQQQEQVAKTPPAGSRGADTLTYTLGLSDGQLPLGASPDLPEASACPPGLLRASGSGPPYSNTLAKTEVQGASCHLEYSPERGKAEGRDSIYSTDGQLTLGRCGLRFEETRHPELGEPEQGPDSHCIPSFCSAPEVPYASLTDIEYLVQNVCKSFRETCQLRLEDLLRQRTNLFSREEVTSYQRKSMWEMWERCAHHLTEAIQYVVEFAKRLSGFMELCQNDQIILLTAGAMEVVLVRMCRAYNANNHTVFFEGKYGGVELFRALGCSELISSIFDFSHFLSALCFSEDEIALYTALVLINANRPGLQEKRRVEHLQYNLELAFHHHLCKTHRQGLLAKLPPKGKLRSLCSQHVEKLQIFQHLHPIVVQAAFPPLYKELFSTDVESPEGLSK
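Stably transfected Drosophila Schneider cells are the test system, with ROR gamma fused to Gal4 and luciferase under UAS control; luminescence is read after 20 hr of 700 uM copper sulfate induction at ambient temperature.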
Gal4-VP16 FLuc = VP16 counterscreen qHTS for inhibitors of ROR gamma transcriptional activity | hit rate 3.5% among 310,000 | Potency, µM (doses to about 53.6 µM), for inactives: top-dose activity, negative = inhibition, most hits filed as inhibitors | Drosophila S2 Gal4-VP16 UAS-luciferase, luminescence, 20 h;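 note: Gal4-VP16 expression switched on by copper sulfate through the metallothionein promoter; potency is the fitted concentration of half-maximal effect; % is set by controls: 0 for no effect and ±100 for the full control effect; nearly all actives have a fitted effect of over 50% in size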
* = called active by the depositor; ! = repeats disagree; [ ] = another dose, or the depositor's remark. Unless noted, calls come from the whole dose curve; as a rule, active = well fitted curve in the direction sought with a large enough effect; inconclusive = small, poorly fitted or top-dose-only effect, or another doubt; inactive = no such curve, though single readings can be large; an effect the other way counts as inactive or inconclusive.

For COC(=O)CN(c1ccccc1)S(=O)(=O)c1ccccc1 the results were MCF10A rereplic 0%, SW480 rereplic -9%, IL-1B inflam inh 39, RORg inh 1% and Gal4-VP16 FLuc -3%.
For Cc1cccc(-n2c(N)c(-c3nc4ccccc4n3C)c3nc4ccccc4nc32)c1 the results were MCF10A rereplic inconclusive, SW480 rereplic 5.8µM*, IL-1B inflam inh 19, RORg inh 2.8µM* and Gal4-VP16 FLuc 5µM*.
For O=C(/C=C/c1cccs1)NNC(=O)c1cccc([N+](=O)[O-])c1 the results were MCF10A rereplic 2%, SW480 rereplic -4% and IL-1B inflam inh -15.
`C#CCOCCOCCOCCNc1nc(N2CCN(C(=O)Cn3cc(CC(C)O)nn3)CC2)nc(N2CCN(C(=O)[C@H](CCCCN)n3cc(CC(C)O)nn3)CC2)n1` (some centres not stated) gave MCF10A rereplic 24%, SW480 rereplic inconclusive and IL-1B inflam inh 3.
Screening Cc1ccnc(NC(=O)COc2ccccc2[N+](=O)[O-])c1 returned RORg inh 11µM* and Gal4-VP16 FLuc inconclusive.
For CN=c1c([N+](=O)[O-])nn(-c2ccc3c(c2)OCCO3)n1O the results were MCF10A rereplic 2%, SW480 rereplic 16µM*, IL-1B inflam inh inconclusive, RORg inh 30% and Gal4-VP16 FLuc -22%.
For COc1ccccc1NC(=O)N(Cc1ccco1)Cc1cc2ccc(C)c(C)c2[nH]c1=O the results were MCF10A rereplic 7.3µM*, SW480 rereplic 18µM*, IL-1B inflam inh 2, RORg inh 2% and Gal4-VP16 FLuc -3%.
`CCc1ccc(NC(=O)CSc2nc3ccccc3c(=O)n2CCCC(=O)NCCCN2CCOCC2)cc1` gave MCF10A rereplic inconclusive, SW480 rereplic inconclusive, IL-1B inflam inh -103*, RORg inh -38% and Gal4-VP16 FLuc -4%[10 µM].
For O=C(Nc1cccc(C(F)(F)F)c1)Nc1ccc(N2CCCC2)c(S(=O)(=O)Nc2ccccc2Cl)c1 the results were MCF10A rereplic 4.6µM*, SW480 rereplic inconclusive, IL-1B inflam inh -71*, RORg inh inconclusive and Gal4-VP16 FLuc 11µM*.
`CCCCCCSc1cc(-c2nc3ccc(C)cn3c2NCc2ccccc2)ccc1OC` gave MCF10A rereplic inconclusive, SW480 rereplic inconclusive and IL-1B inflam inh -51*!.
For O=C(O)CCCCCCCCCC(=O)c1cccs1 the results were MCF10A rereplic 4%, SW480 rereplic -6%, IL-1B inflam inh 17, RORg inh 10µM* and Gal4-VP16 FLuc 3.5µM*.
O=C1[C@H]2[C@H]3[C@H](O)[C@H](O)C/C(=N/OCc4ccccc4)[C@@H]3CC[C@@H]2C(=O)N1Cc1ccc2c(c1)OCO2 was read as RORg inh -1%[10 µM] and Gal4-VP16 FLuc -2%[10 µM].
O=C(Nc1nc(OCCN2CCCC2=O)cnc1/C=C\c1ccccc1)c1cc2ccccc2s1 was read as IL-1B inflam inh -19.
`O=S(=O)(O)c1cccc2c(N=Nc3ccc(O)c4ncccc34)cccc12` gave MCF10A rereplic -10%, SW480 rereplic -6%, IL-1B inflam inh 0, RORg inh inconclusive and Gal4-VP16 FLuc -16%.
Screening Cc1ccc2oc(C(=O)NCC3CCOCC3)c(C)c2c1 returned MCF10A rereplic -6%, SW480 rereplic -23%, IL-1B inflam inh -15, RORg inh -9% and Gal4-VP16 FLuc 18%.
Screening CCCCC(=O)N(C)c1c(C)nc2ccc(C(=O)N(C)Cc3ccco3)cn12 returned IL-1B inflam inh 26.
`COc1ccccc1CNC(=O)c1ccccc1OC` gave MCF10A rereplic 9.2µM*, SW480 rereplic -12%, IL-1B inflam inh inconclusive, RORg inh 36% and Gal4-VP16 FLuc -4%.
Screening Oc1c(N=NC(=S)Nc2ccccc2F)c2ccccc2n1Cc1ccccc1Cl returned MCF10A rereplic 28%, SW480 rereplic 3%, IL-1B inflam inh inconclusive, RORg inh 2.2µM* and Gal4-VP16 FLuc 6.3µM*.
Screening COc1ccc(/C=C/C(=O)c2cccc(-n3cnnn3)c2)cc1O returned MCF10A rereplic 1%, SW480 rereplic 7%, IL-1B inflam inh -6, RORg inh 13% and Gal4-VP16 FLuc 12%.
CCC[C@@H](CN1CCC[C@H]1CN1C(N)=NC[C@@H]1Cc1ccccc1)N1C[C@@H](Cc2ccccc2)N(CCCC2CCCC2)C1=N was read as MCF10A rereplic -11%, SW480 rereplic -8% and IL-1B inflam inh -83*.
For CCN(CC)CCOC(=O)c1ccc(NC(=O)c2cn(-c3ccccc3)nc2-c2cccs2)cc1 the results were MCF10A rereplic 21µM*, SW480 rereplic -8%, IL-1B inflam inh -53*, RORg inh inconclusive and Gal4-VP16 FLuc inconclusive.
CC[C@H](C)[C@H](NC(=O)[C@H](CCC(=O)O)NC(=O)[C@@H](N)CO)C(=O)N[C@@H](CCC(N)=O)C(=O)N[C@@H](CC(C)C)C(=O)N[C@@H](CCSC)C(=O)N[C@@H](Cc1cnc[nH]1)C(=O)N[C@@H](CC(N)=O)C(=O)N[C@@H](CC(C)C)C(=O)NCC(=O)N[C@@H](CCCCN)C(=O)N[C@@H](Cc1cnc[nH]1)C(=O)N[C@@H](CC(C)C)C(=O)N[C@@H](CC(N)=O)C(=O)N[C@@H](CO)C(=O)N[C@@H](CCSC)C(=O)N[C@@H](CCC(=O)O)C(=O)N[C@@H](CCCNC(=N)N)C(=O)N[C@H](C(=O)N[C@@H](CCC(=O)O)C(=O)N[C@@H](Cc1c[nH]c2ccccc12)C(=O)N[C@@H](CC(C)C)C(=O)N[C@@H](CCCNC(=N)N)C(=O)N[C@@H](CCCCN)C(=O)N[C@@H](CCCCN)C(=O)N[C@@H](CC(C)C)C(=O)N[C@@H](CCC(N)=O)C(=O)N[C@@H](CC(=O)O)C(=O)N[C@H](C(=O)N[C@@H](Cc1cnc[nH]1)C(=O)N[C@@H](CC(N)=O)C(=O)N[C@@H](Cc1ccccc1)C(=O)O)C(C)C)C(C)C was read as RORg inh 9% and Gal4-VP16 FLuc -7%.
CN1C(=O)/C(=C2\SC(N3CCCCCC3)=NC2=O)c2ccccc21 was read as MCF10A rereplic 23%, SW480 rereplic -2%, IL-1B inflam inh -15, RORg inh -10% and Gal4-VP16 FLuc -2%.
Cc1ccc2cc(/C=N/NC(=O)c3ccccc3[N+](=O)[O-])c(Cl)nc2c1 was read as MCF10A rereplic -2%, SW480 rereplic -1%, IL-1B inflam inh 24, RORg inh -16% and Gal4-VP16 FLuc -10%.
Cc1ccc(S(=O)(=O)NCC(=O)NCC(=O)NC(C)c2ccccc2Br)cc1C (configuration not stated) was read as MCF10A rereplic 5%, SW480 rereplic -7%, IL-1B inflam inh -18, RORg inh 38% and Gal4-VP16 FLuc 2%.
CC1=C(C(=O)N(C)C)CC(CC(=O)NC2CCCC2)C(=O)N1CCC1=CCCCC1 (configuration not stated) was read as IL-1B inflam inh 8.
COC(=O)c1cnn(-c2nc(OC)cc(OC)n2)c1C was read as MCF10A rereplic -2%, SW480 rereplic -14%, IL-1B inflam inh -8, RORg inh -19% and Gal4-VP16 FLuc -5%.
O=C(NC(=S)Nc1ccc(N2CCCCC2)c(Cl)c1)c1ccc2c(c1)OCCO2 was read as MCF10A rereplic 9.2µM*, SW480 rereplic inconclusive, IL-1B inflam inh -7, RORg inh 3.2µM* and Gal4-VP16 FLuc 6.3µM*.
Cc1ccc(C)c(NC(=O)CSc2ncnc3nc[nH]c23)c1 was read as MCF10A rereplic 1%, SW480 rereplic -2%, IL-1B inflam inh 33, RORg inh inconclusive and Gal4-VP16 FLuc 1%.
For S=C(Nc1ccccn1)NC1CCCC1 the results were MCF10A rereplic 11%, SW480 rereplic 4%, IL-1B inflam inh 164, RORg inh -27% and Gal4-VP16 FLuc -8%.
For CC(=O)O[C@@H]1CC[C@@]2(C)[C@H](C1)[C@H](OC(C)=O)C[C@@H]1[C@@H]2C[C@H]2[C@@H]3CN4C[C@H](C)CC[C@H]4[C@H](C)[C@H]3CC[C@@]12O the results were RORg inh -3% and Gal4-VP16 FLuc -1%.
